Data as given in paper PMC11062922 (Nature Chemical Biology, 2023).
Like-named read-outs stand apart in the source and are kept apart here.

Columns and labels:
Parameters in all cases: species or system human, MV4-11 + K-562 + COLO205 + SK-N-BE2 + OVCAR-8
[1] = tested on: ADRBK1; details: read-out: apparent Kd, n = 1
[2] = tested on: AKT2; details: read-out: apparent Kd, n = 1
[3] = tested on: CDK4; details: read-out: apparent Kd; compound concentrations: 100 nM and 1000 nM (sheet 'Samples'), CATDS: 0.36803542167658398; n = 1
[4] = tested on: CDK6; details: read-out: apparent Kd, n = 1
[5] = tested on: PIP4K2C; details: read-out: apparent Kd; compound concentrations:100 nM and 1000 nM (sheet 'Samples'); n = 1
[6] = tested on: RIOK2; details: read-out: apparent Kd, n = 1
[7] = tested on: AKT1; details: read-out: apparent Kd; compound concentrations: 100 nM and 1000 nM (sheet 'Samples'), CATDS: 0.124475037217828; n = 1
[8] = tested on: AKT3; details: read-out: apparent Kd, compound concentrations: 100 nM and 1000 nM (sheet 'Samples'), n = 1
[9] = tested on: ILK; details: read-out: apparent Kd; compound concentrations: 100 nM and 1000 nM (sheet 'Samples'), CATDS: 0.12734816485016201; n = 1
[10] = tested on: MAP2K2; details: read-out: apparent Kd; compound concentrations: 100 nM and 1000 nM (sheet 'Samples'), CATDS: 0.12469214085712101; n = 1
[11] = tested on: CDC42BPA; details: read-out: apparent Kd; compound concentrations: 100 nM and 1000 nM (sheet 'Samples'), CATDS: 2.9889506530370698E-2; n = 1
[12] = tested on: CDC42BPB; details: read-out: apparent Kd; compound concentrations: 100 nM and 1000 nM (sheet 'Samples'), CATDS: 7.2209321727509101E-2; n = 1
[13] = tested on: CDC42BPG; details: read-out: apparent Kd; compound concentrations: 100 nM and 1000 nM (sheet 'Samples'), CATDS: 5.7260921277851103E-2; n = 1
[14] = tested on: CDKL5; details: read-out: apparent Kd; compound concentrations: 100 nM and 1000 nM (sheet 'Samples'), CATDS: 3.0884187274208798E-2; n = 1
[15] = tested on: CHEK1; details: read-out: apparent Kd; compound concentrations: 100 nM and 1000 nM (sheet 'Samples'), CATDS: 4.9980963828105997E-2; n = 1
[16] = tested on: JAK2; details: read-out: apparent Kd; compound concentrations: 100 nM and 1000 nM (sheet 'Samples'), CATDS: 2.4440515668024899E-2; n = 1
[17] = tested on: NUAK1; details: read-out: apparent Kd; compound concentrations: 100 nM and 1000 nM (sheet 'Samples'), CATDS: 4.1044446827870798E-2; n = 1
[18] = tested on: NUAK2; details: read-out: apparent Kd; compound concentrations: 100 nM and 1000 nM (sheet 'Samples'), CATDS: 3.8421609760156301E-2; n = 1
[19] = tested on: PKN1; details: read-out: apparent Kd; compound concentrations: 100 nM and 1000 nM (sheet 'Samples'), CATDS: 3.7942588141146198E-2; n = 1
[20] = tested on: PKN2; details: read-out: apparent Kd; compound concentrations: 100 nM and 1000 nM (sheet 'Samples'), CATDS: 2.7249776498222002E-2; n = 1
[21] = tested on: PKN3; details: read-out: apparent Kd; compound concentrations: 100 nM and 1000 nM (sheet 'Samples'), CATDS: 1.9288035237500001E-2; n = 1
[22] = tested on: PRKAA1; details: read-out: apparent Kd; compound concentrations: 100 nM and 1000 nM (sheet 'Samples'), CATDS: 2.2574550296483802E-2; n = 1
[23] = tested on: PRKAA2; details: read-out: apparent Kd; compound concentrations: 100 nM and 1000 nM (sheet 'Samples'), CATDS: 1.9838935716802002E-2; n = 1
[24] = tested on: PRKACA; details: read-out: apparent Kd; compound concentrations: 100 nM and 1000 nM (sheet 'Samples'), CATDS: 9.6222688341774595E-2; n = 1
[25] = tested on: PRKACB; details: read-out: apparent Kd; compound concentrations: 100 nM and 1000 nM (sheet 'Samples'), CATDS: 7.2959241198541205E-2; n = 1
[26] = tested on: PRKAG1; details: read-out: apparent Kd; compound concentrations: 100 nM and 1000 nM (sheet 'Samples'), CATDS: 2.1564965270821398E-2; n = 1
[27] = tested on: PRKAG2; details: read-out: apparent Kd; compound concentrations: 100 nM and 1000 nM (sheet 'Samples'), CATDS: 2.8394039575996899E-2; n = 1
[28] = tested on: PRKCA; details: read-out: apparent Kd; compound concentrations: 100 nM and 1000 nM (sheet 'Samples'), CATDS: 4.1441031849898502E-2; n = 1
[29] = tested on: PRKCB; details: read-out: apparent Kd; compound concentrations: 100 nM and 1000 nM (sheet 'Samples'), CATDS: 3.5643049371418899E-2; n = 1
[30] = tested on: PRKCD; details: read-out: apparent Kd; compound concentrations: 100 nM and 1000 nM (sheet 'Samples'), CATDS: 5.5614379812914103E-2; n = 1
[31] = tested on: PRKCQ; details: read-out: apparent Kd; compound concentrations: 100 nM and 1000 nM (sheet 'Samples'), CATDS: 6.3184001345655702E-2; n = 1
[32] = tested on: PRKD2; details: read-out: apparent Kd; compound concentrations: 100 nM and 1000 nM (sheet 'Samples'), CATDS: 1.9916010120102301E-2; n = 1
[33] = tested on: PRKG1; details: read-out: apparent Kd; compound concentrations: 100 nM and 1000 nM (sheet 'Samples'), CATDS: 8.1540237220624201E-2; n = 1
[34] = tested on: PRKX; details: read-out: apparent Kd; compound concentrations: 100 nM and 1000 nM (sheet 'Samples'), CATDS: 3.8731961225305901E-2; n = 1
[35] = tested on: ROCK1; details: read-out: apparent Kd; compound concentrations: 100 nM and 1000 nM (sheet 'Samples'), CATDS: 7.2769225266658799E-2; n = 1
[36] = tested on: ROCK2; details: read-out: apparent Kd; compound concentrations: 100 nM and 1000 nM (sheet 'Samples'), CATDS: 5.7736516058252897E-2; n = 1
[37] = tested on: RPS6KA5; details: read-out: apparent Kd; compound concentrations: 100 nM and 1000 nM (sheet 'Samples'), CATDS: 2.03243213098795E-2; n = 1
[38] = tested on: RPS6KB1; details: read-out: apparent Kd; compound concentrations: 100 nM and 1000 nM (sheet 'Samples'), CATDS: 4.2911282581945501E-2; n = 1
[39] = compound concentrations:100 nM and 1000 nM (sheet 'Samples')

## CC(=O)c1c(C)c2cnc(Nc3ccc(N4CCNCC4)cn3)nc2n(C2CCCC2)c1=O [PFE-PKIS_32]
[1]; [39]
  potency estimated from few doses: 1170 nM
[2]; [39]
  potency estimated from few doses: 1960 nM
[3]
  potency estimated from few doses: 118 nM
[4]; [39]
  potency estimated from few doses: 82.3 nM
[5]
  potency estimated from few doses: 1610 nM
[6]; [39]
  potency estimated from few doses: 2040 nM

## Cl.Nc1n[nH]c2cc(-c3ccccn3)ccc12 [GSK2189892A]
[1]; compound concentrations: 100 nM and 1000 nM (sheet 'Samples'), CATDS: 0.135716479442168
  potency estimated from few doses: 1470 nM
[7]
  potency estimated from few doses: 1730 nM
[2]; compound concentrations: 100 nM and 1000 nM (sheet 'Samples'), CATDS: 0.124185471208428
  potency estimated from few doses: 1740 nM
[8]; CATDS: 0.12570475509553999
  potency estimated from few doses: 1700 nM
[4]; compound concentrations: 100 nM and 1000 nM (sheet 'Samples'), CATDS: 0.119736809743275
  potency estimated from few doses: 1880 nM
[9]
  potency estimated from few doses: 1660 nM
[10]
  potency estimated from few doses: 1730 nM
[6]; compound concentrations: 100 nM and 1000 nM (sheet 'Samples'), CATDS: 0.119525040636944
  potency estimated from few doses: 1880 nM

## COc1ccc(O)c(C(=O)c2ccc(C(=O)N[C@@H]3CCCNC[C@H]3NC(=O)c3ccncc3)cc2)c1F.Cl [RO4367842-001]
[1]; compound concentrations: 100 nM and 1000 nM (sheet 'Samples'), CATDS: 2.1593661333857501E-2
  potency estimated from few doses: 587 nM
[8]; CATDS: 1.9200970976664199E-2
  potency estimated from few doses: 1460 nM
[11]
  potency estimated from few doses: 129 nM
[12]
  potency estimated from few doses: 17.2 nM
[13]
  potency estimated from few doses: 25.7 nM
[14]
  potency estimated from few doses: 115 nM
[15]
  potency estimated from few doses: 33.5 nM
[16]
  potency estimated from few doses: 294 nM
[17]
  potency estimated from few doses: 51.7 nM
[18]
  potency estimated from few doses: 60.9 nM
[19]
  potency estimated from few doses: 62.9 nM
[20]
  potency estimated from few doses: 182 nM
[21]
  potency estimated from few doses: 1400 nM
[22]
  potency estimated from few doses: 448 nM
[23]
  potency estimated from few doses: 1090 nM
[24]
  potency estimated from few doses: 11.1 nM
[25]
  potency estimated from few doses: 17 nM
[26]
  potency estimated from few doses: 592 nM
[27]
  potency estimated from few doses: 155 nM
[28]
  potency estimated from few doses: 50.5 nM
[29]
  potency estimated from few doses: 74.4 nM
[30]
  potency estimated from few doses: 27.2 nM
[31]
  potency estimated from few doses: 21.6 nM
[32]
  potency estimated from few doses: 1050 nM
[33]
  potency estimated from few doses: 14.2 nM
[34]
  potency estimated from few doses: 59.6 nM
[35]
  potency estimated from few doses: 17 nM
[36]
  potency estimated from few doses: 25.4 nM
[37]
  potency estimated from few doses: 897 nM
[38]
  potency estimated from few doses: 46.5 nM
